Screening results: PubChem BioAssay, Broad Institute
aSyn UTR act = Activators via SNCA 5'UTR binding, MLPCN; activity score, % (tested at 7.5 µM), hits read low; alpha-synuclein 5'UTR reporter, activators screen; 7.1% of 300,000 active; in the data active = activity score below about -60%
Numbers without * were called inactive. These entries were drawn from the full list.

SMILES	aSyn UTR act
COc1ccc(-c2oc3ncn(CCN4CCOCC4)c(=N)c3c2-c2ccc(OC)cc2)cc1	74
O=C(N/N=C/c1ccc(N2CCOCC2)cc1)c1ccccn1	-103*
Cc1ccc(Oc2ccc(NC(=O)c3ccco3)cc2)cc1	-123*
Oc1oc(-c2ccccc2)nc1C=NCc1ccccc1	-133*
COCCn1c(C)cc(C(=O)CSc2ccc3ccccc3n2)c1C	-141*
CC1CCN(C(=O)c2ccc3ccccc3c2)CC1	-152*
CCC(C)Nc1nc(N)c([N+](=O)[O-])c(Nc2cc(OC)ccc2OC)n1 (stereo not given)	97
Clc1ccc(-c2nnc(-c3ccc(Br)o3)o2)c(Cl)c1	-192*
Cc1cc(OCc2cc(C(=O)N(C)CCc3cnn(C)c3)no2)cc(C)c1Cl	-145*
CCOc1ccc2nc(N3C(=O)/C(=C/c4ccc(Cl)cc4)NC3=S)sc2c1	-73*
CSc1ccc(-c2sc(Nc3ccccc3)n[n+]2-c2ccc(F)cc2)cc1	-143*
COc1ccc2c(c1)[nH]c1c(=O)n(Cc3ccco3)cnc12	-65*
CN(C)C(=O)c1cc(C(=O)c2ccc(C(F)(F)F)cc2)c[nH]1	-151*
CCOC(=O)Nc1nnc(-c2ccc(OC)cc2)s1	-65*
CCCCNC(=O)CCC(=O)Nc1ccc2nc(N3CCOCC3)cc(C)c2c1	-87*
CC1CCc2nc(NC(=O)C3COc4ccccc4O3)sc2C1 (stereo not given)	63
Cc1cccc(N=Nc2c(C)[nH]n(C(N)=S)c2=O)c1C	-199*
Cc1[nH]n(-c2ccccc2)c(=O)c1C=NCc1ccco1	-114*
COCCCNC(=S)NNC(=O)C1CC1c1ccc(C(C)(C)C)cc1 (stereo not given)	-100*
COc1cccc(C(=O)Oc2c(Br)cc(Br)cc2/C=N/NC(=O)c2cc(C)[nH]n2)c1	64
O=C(Nc1ncc(Cc2ccc(SC(F)F)cc2)s1)c1ccc(OC(F)F)cc1	-129*
CN(Cc1ccc(F)cc1)C(=O)CCc1nnc(-c2ccccc2)o1	-91*
Cc1[nH]c2ccc(C(=O)NC3CCC(C)CC3)cc2c1C (stereo not given)	-148*
CCOc1cc(C2NN=C(c3ccccc3)S2)ccc1OCc1ccc(F)cc1 (stereo not given)	-129*
CCCCOC(=O)c1ccc(NC(=O)/C=C/c2cccs2)cc1	-88*
SMILES	aSyn UTR act
CCCCn1nc(NC(=O)COC)c2cc3cc(OC)ccc3nc21	-78*
CCC(=O)Nc1cc(NC(=O)CSc2ncc(-c3ccc(F)cc3)n2Cc2ccco2)ccc1C	-226*
CC(C)c1ccc(N2C(=O)[C@@H]3Cc4ccccc4CN3C2=O)cc1	-118*
COc1cc(C(=O)Nc2ccccc2C(=O)Nc2ccccn2)cc(OC)c1OC	-67*
COc1cc(C(=O)OCC(=O)Nc2cc(C)on2)ccc1OCc1ccccc1Cl	-111*
Cc1ccc(C)c(NC(=S)NNC(=O)c2csc(C(C)C)c2)c1	-100*
CCN(CC)CCCNc1nc2cc(OC)c(OC)cc2c2nc(-c3cccnc3)nn12	-79*
O=C(NCCc1ccccc1F)c1ccc2c(c1)OCCO2	108
N#Cc1cc2c(nc1SCC(=O)N1CCOCC1)CCCCC2	-65*
CN(C)C(=O)c1cc(C(=O)c2ccc(F)cc2Cl)c[nH]1	-93*
C=CCC(CC(O)COCCC)C(=O)NNC(=S)Nc1ccccc1 (stereo not given)	-113*
O=C(Nc1ccccc1)c1cccc(N2CCCC2=O)c1	-117*
CC(C)(CNC(=O)c1ccc(-c2ccccc2Cl)o1)N1CCOCC1	-124*
COc1ccc(C(=O)C(CN2CCOCC2)c2ccccc2)cc1F (stereo not given)	-108*
COc1ccc(OCc2cc(C(=O)N(C)Cc3cnccn3)no2)c(Cl)c1	-71*
CC(C)C/C=C1\CCc2c([nH]c3ccccc23)C1=O	-229*
O=C(Nc1cccnc1Cl)c1ccc2c(Cl)c3c(nc2c1)CCC3	-71*
CCOc1ccc(NC(=O)Nc2cccc(C(=O)O)c2)cc1	108
COc1ccc(/C=C/C(=O)c2cc3c(cc2N)OCO3)cc1	-183*
O=C(/C=C/c1ccc(-c2cccc([N+](=O)[O-])c2)o1)N1CCOCC1	-110*
Cc1cccc(NC(=O)c2ccc(-c3ccccc3[N+](=O)[O-])o2)c1	-85*
Cc1cc2nc(-c3ccc[nH]c3=O)[nH]c2cc1C	77
COc1ccc(-c2cc(-c3ccccc3O)[nH]n2)cc1OC	-154*
Clc1ccc(/C=N/Nc2nnc(-c3ncc[nH]3)c3ccccc23)cc1	-169*
Cc1nc(-c2ccccc2)nc2[nH]c(=O)n(-c3ccccc3)c(=O)c12	-93*
SMILES	aSyn UTR act
O=C(Nc1ccccc1)Nc1cccn(Cc2c(F)cccc2Cl)c1=O	-103*
CN(C)c1oc(/C=C/c2ccccc2)nc1C#N	-262*
CCCc1ccc(-c2ccc(F)c(N)c2)nc1	99
CCN/N=C(\Cc1nc2ccccc2[nH]1)c1ccccc1	-138*
CCn1c(NC(=O)c2cccs2)nc2ccccc21	-89*
Cc1cccc(NC(=O)C2Cc3ccccc3O/C2=N\O)c1 (stereo not given)	-138*
Cc1cc([N+](=O)[O-])ccc1NC(=O)c1csc(C)c1C	-98*
O=C(Nc1cccc(C(F)(F)F)c1)Nc1ccc(N2CCCC2)c(S(=O)(=O)Nc2ccccc2Cl)c1	93
Cc1ccc(NC(=O)c2cc(F)c(F)cc2Cl)nc1	-130*
Cc1nn(-c2nc3ccccc3[nH]2)c(N)c1-c1ccccc1	-183*
CC(=O)Oc1ccc2occ(C(=O)c3cccs3)c2c1	-175*
